{"source": "PubChem BioAssay", "note": "A number with no mark means an inactive call. The rule behind the calls is not given here."}
{"test_system": "Aerobactin synthetase IucA (Klebsiella pneumoniae hvKP1)", "experiment": "Biochemical IucA enzyme inhibition primary screen of the Spectrum library (AID 1346200);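 note: 100% = wells without compound and 0% = wells lacking enzyme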", "conditions": "malachite green pyrophosphate, A620, at 8 µM, hits give low values", "units": {"activity remaining": "%"}}
{"compound": "C[C@]12CCC(=O)C=C1CCC1C2C(=O)C[C@@]2(C)C1CC[C@]2(O)C(=O)CO", "note": "(stereo partly drawn)", "activity remaining": 111}
{"compound": "CO/N=C(/C(=O)N[C@@H]1C(=O)N2C(C(=O)O)=C(CSc3nc(=O)c(O)nn3C)CS[C@H]12)c1csc(N)n1", "activity remaining": 110}
{"compound": "CCCCCC(=O)O[C@]1(C(C)=O)CCC2C3CCC4=CC(=O)CC[C@]4(C)C3CC[C@@]21C", "note": "(stereo partly drawn)", "activity remaining": 109}
{"compound": "O=C(O)c1cc(=O)c2c(OCC(O)COc3cccc4oc(C(=O)O)cc(=O)c34)cccc2o1", "activity remaining": 115}
{"compound": "O=C(O)c1c2ccccc2cc2ccccc12", "activity remaining": 116}
{"compound": "O=C(O)COCCN1CCN(C(c2ccccc2)c2ccc(Cl)cc2)CC1", "note": "(stereo not drawn)", "activity remaining": 116}
{"compound": "NC1=NCCN1CC(=O)O", "activity remaining": 112}
{"compound": "COc1cc(NS(=O)(=O)c2ccc(N)cc2)nc(OC)n1", "activity remaining": 90.2}
{"compound": "CN[C@H]1C[C@@H](N)[C@H](O)[C@@H](O[C@@H]2O[C@H](CO)[C@@H]3OC4(O[C@@H]3[C@@H]2O)O[C@H](C(N)CO)[C@H](O)[C@H](O)[C@H]4O)[C@@H]1O", "note": "(stereo partly drawn)", "activity remaining": 122}
{"compound": "O=C1OC(c2ccc(O)cc2)(c2ccc(O)cc2)c2ccccc21", "activity remaining": 115}
{"compound": "Nc1ccn(C2O[C@H](CO)[C@@H](O)[C@H]2O)c(=O)n1", "note": "(stereo partly drawn)", "activity remaining": 101}
{"compound": "CC1(C)CC2C1CCC1(C)OC2(C)CCC1O", "note": "(stereo not drawn)", "activity remaining": 120}
{"compound": "CC1=C(/C=C/C(C)=C/C=C/C(C)=C/C=C/C=C(C)/C=C/C=C(C)/C=C/C2=C(C)C(=O)C(O)CC2(C)C)C(C)(C)CC(O)C1=O", "note": "(stereo not drawn)", "activity remaining": 109}
